How the values were obtained:
Assay in all cases: DAPPL (digital affinity profiling via proximity ligation, sequencing); 10 mM Tris-HCl pH 7.5, 50 mM NaCl, 1 mM DTT, 4% glycerol, room temperature, 30 min; GST-TFs on glutathione beads, 16-mer random dsDNA library, 0.1% formaldehyde crosslink after washing; high values mean tight binding
[1] = molecular target: T1, FLI1 (Homo sapiens, UniProt Q01543 1-452); conditions: protein: recombinant; tags: N-terminal GST; dsDNA, one strand shown
T1 sequence: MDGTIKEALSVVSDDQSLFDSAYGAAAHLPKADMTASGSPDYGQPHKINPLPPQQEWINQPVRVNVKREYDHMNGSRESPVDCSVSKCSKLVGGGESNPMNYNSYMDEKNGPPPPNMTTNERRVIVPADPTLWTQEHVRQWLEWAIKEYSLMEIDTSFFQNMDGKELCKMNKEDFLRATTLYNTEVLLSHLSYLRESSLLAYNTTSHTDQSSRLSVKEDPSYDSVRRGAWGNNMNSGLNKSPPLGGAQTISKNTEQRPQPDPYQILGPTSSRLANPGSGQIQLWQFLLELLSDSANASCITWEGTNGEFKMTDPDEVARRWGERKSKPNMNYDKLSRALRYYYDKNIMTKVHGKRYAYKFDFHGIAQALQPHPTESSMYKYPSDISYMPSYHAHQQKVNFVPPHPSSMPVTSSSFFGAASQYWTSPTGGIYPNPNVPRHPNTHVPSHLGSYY
How it was run: (§1)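 GST fusions of human transcription factors were expressed in yeast and captured with glutathione beads. Once given DNA barcodes and pooled alongside a tag-only sample, they were incubated for 30 min at room temperature with 200 nmole of a random double-stranded 16-mer DNA library in Tris/NaCl/DTT/glycerol buffer, then washed, crosslinked (0.1% formaldehyde), proximity-ligated, PCR-amplified and sequenced on an Illumina NextSeq500. The binding signal of each hexamer is its read frequency for a factor divided by its frequency for the tag-only sample.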

[2] = molecular target: T2, ELK1 (Homo sapiens, UniProt P19419 1-428); conditions: protein: recombinant; tags: N-terminal GST; dsDNA, one strand shown
T2 sequence: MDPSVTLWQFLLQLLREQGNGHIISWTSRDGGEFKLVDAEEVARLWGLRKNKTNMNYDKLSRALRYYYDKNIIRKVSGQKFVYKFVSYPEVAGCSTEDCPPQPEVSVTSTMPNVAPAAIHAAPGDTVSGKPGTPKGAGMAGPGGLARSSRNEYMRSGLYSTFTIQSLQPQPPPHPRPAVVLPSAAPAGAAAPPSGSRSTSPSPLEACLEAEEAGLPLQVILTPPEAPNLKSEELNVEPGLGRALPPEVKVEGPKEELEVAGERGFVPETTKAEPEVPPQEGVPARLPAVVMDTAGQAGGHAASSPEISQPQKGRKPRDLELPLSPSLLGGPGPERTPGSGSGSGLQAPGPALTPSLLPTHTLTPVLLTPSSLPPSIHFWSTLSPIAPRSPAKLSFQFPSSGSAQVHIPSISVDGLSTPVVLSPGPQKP
How it was run: as §1

[3] = molecular target: T3, GABPA (Homo sapiens, UniProt Q06546 1-454); conditions: protein: recombinant; tags: N-terminal GST; dsDNA, one strand shown
T3 sequence: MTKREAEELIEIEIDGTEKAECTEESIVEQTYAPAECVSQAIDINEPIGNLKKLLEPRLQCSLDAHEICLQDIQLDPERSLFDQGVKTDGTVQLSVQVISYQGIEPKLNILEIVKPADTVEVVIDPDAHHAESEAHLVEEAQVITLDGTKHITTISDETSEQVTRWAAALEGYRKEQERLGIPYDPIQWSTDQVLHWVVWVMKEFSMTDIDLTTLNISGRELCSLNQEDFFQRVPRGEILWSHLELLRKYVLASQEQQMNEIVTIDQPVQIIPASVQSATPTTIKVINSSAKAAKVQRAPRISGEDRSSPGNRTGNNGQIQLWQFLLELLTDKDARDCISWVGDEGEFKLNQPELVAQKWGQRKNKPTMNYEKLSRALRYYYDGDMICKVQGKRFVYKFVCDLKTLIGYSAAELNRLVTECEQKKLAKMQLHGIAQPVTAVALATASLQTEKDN
How it was run: as §1

[4] = molecular target: T4, ERG (Homo sapiens, UniProt P11308 1-479); conditions: protein: recombinant; tags: N-terminal GST; dsDNA, one strand shown
T4 sequence: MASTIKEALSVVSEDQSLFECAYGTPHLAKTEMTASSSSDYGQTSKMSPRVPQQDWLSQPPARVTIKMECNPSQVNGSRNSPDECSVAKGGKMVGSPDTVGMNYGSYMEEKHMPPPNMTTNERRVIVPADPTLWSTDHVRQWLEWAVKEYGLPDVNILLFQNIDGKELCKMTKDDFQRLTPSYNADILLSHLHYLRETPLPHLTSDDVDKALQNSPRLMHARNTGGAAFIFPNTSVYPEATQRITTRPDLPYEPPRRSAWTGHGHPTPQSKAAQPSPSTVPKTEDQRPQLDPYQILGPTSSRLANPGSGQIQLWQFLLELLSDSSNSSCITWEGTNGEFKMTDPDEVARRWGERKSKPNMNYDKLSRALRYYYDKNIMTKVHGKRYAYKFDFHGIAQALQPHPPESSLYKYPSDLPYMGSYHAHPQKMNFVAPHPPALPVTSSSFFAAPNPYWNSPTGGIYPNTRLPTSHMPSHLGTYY
How it was run: as §1

[5] = molecular target: ELF1 (Homo sapiens, UniProt P32519 1-619); conditions: protein: recombinant; tags: N-terminal GST; dsDNA, one strand shown
How it was run: as §1

[6] = molecular target: T5, EHF (Homo sapiens, UniProt Q9NZC4 1-300); conditions: protein: recombinant; tags: N-terminal GST; dsDNA, one strand shown
T5 sequence: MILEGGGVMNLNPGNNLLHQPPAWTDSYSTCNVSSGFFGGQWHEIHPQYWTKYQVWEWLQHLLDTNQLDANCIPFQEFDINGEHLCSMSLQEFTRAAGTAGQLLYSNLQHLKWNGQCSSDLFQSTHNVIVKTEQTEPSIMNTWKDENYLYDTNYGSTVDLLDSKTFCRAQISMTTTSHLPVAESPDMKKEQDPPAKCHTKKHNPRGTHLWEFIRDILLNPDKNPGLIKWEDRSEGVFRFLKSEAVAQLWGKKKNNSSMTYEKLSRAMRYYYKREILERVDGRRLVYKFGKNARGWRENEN
How it was run: as §1

[7] = molecular target: SPI1 (Homo sapiens, UniProt P17947 1-270); conditions: protein: recombinant; tags: N-terminal GST; dsDNA, one strand shown
How it was run: as §1

[8] = molecular target: SPIB (Homo sapiens, UniProt Q01892 1-262); conditions: protein: recombinant; tags: N-terminal GST; dsDNA, one strand shown
How it was run: as §1

[9] = molecular target: T6, ELK3 (Homo sapiens, UniProt P41970 1-407); conditions: protein: recombinant; tags: N-terminal GST; dsDNA, one strand shown
T6 sequence: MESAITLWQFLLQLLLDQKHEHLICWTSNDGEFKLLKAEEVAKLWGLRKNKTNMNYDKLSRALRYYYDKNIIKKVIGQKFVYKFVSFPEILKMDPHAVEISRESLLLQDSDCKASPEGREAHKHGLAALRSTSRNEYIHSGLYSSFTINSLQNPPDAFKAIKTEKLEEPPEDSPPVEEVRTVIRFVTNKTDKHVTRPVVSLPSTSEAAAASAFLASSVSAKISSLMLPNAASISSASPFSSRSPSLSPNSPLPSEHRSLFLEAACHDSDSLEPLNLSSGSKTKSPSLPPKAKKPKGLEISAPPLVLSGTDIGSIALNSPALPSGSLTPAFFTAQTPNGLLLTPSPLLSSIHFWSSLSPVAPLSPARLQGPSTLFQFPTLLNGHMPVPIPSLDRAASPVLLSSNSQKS
How it was run: as §1

[10] = molecular target: T7, FEV (Homo sapiens, UniProt Q99581 1-238); conditions: protein: recombinant; tags: N-terminal GST; dsDNA, one strand shown
T7 sequence: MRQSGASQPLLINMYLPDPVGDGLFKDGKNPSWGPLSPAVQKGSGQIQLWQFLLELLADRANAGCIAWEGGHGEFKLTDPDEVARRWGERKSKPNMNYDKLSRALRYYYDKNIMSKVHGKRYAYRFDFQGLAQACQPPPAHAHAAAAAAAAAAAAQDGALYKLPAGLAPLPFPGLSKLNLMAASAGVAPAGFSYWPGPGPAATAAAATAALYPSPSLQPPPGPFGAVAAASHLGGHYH
How it was run: as §1

[11] = molecular target: ETV5 (Homo sapiens, UniProt P41161 1-510); conditions: protein: recombinant; tags: N-terminal GST; dsDNA, one strand shown
How it was run: as §1

[12] = molecular target: HSF1 (Homo sapiens, UniProt Q00613 1-529); conditions: protein: recombinant; tags: N-terminal GST; chain copies: 3; dsDNA, one strand shown
How it was run: as §1

[13] = molecular target: T8, SPIC (Homo sapiens, UniProt Q8N5J4 1-248); conditions: protein: recombinant; tags: N-terminal GST; dsDNA, one strand shown
T8 sequence: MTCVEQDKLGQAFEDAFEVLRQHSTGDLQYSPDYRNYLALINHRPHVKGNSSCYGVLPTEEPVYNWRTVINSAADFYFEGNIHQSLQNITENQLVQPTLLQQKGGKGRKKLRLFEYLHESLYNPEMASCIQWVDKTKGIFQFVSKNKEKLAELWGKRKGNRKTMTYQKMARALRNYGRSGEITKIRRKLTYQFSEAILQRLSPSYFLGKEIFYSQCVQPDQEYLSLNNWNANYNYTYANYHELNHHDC
How it was run: as §1

[14] = molecular target: ELF4 (Homo sapiens, UniProt Q99607 1-663); conditions: protein: recombinant; tags: N-terminal GST; dsDNA, one strand shown
How it was run: as §1

[15] = molecular target: T9, ELK4 (Homo sapiens, UniProt P28324-2 1-405); conditions: protein: recombinant; tags: N-terminal GST; dsDNA, one strand shown
T9 sequence: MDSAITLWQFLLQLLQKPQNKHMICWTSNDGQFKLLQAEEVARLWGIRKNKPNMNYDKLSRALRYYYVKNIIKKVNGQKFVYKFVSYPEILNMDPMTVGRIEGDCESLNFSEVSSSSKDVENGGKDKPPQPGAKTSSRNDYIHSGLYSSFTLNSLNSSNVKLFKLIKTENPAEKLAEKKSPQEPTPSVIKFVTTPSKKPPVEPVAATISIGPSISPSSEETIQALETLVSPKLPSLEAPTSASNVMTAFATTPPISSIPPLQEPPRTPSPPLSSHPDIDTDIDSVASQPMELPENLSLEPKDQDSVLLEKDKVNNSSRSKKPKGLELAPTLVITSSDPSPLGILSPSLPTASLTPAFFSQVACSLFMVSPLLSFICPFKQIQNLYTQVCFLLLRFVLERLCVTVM
How it was run: as §1

[16] = molecular target: T10, ETV2 (Homo sapiens, UniProt O00321 1-342); conditions: protein: recombinant; tags: N-terminal GST; dsDNA, one strand shown
T10 sequence: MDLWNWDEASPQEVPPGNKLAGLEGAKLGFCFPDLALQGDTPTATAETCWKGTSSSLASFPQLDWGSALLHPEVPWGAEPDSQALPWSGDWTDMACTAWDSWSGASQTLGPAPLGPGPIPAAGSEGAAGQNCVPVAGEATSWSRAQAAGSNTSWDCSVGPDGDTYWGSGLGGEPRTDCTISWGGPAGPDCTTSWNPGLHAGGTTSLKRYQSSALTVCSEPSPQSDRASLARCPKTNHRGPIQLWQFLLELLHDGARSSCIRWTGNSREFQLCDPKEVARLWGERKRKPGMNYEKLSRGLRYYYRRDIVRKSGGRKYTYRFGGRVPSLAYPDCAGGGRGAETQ
How it was run: as §1

[17] = molecular target: T11, ELF3 (Homo sapiens, UniProt P78545 1-371); conditions: protein: recombinant; tags: N-terminal GST; dsDNA, one strand shown
T11 sequence: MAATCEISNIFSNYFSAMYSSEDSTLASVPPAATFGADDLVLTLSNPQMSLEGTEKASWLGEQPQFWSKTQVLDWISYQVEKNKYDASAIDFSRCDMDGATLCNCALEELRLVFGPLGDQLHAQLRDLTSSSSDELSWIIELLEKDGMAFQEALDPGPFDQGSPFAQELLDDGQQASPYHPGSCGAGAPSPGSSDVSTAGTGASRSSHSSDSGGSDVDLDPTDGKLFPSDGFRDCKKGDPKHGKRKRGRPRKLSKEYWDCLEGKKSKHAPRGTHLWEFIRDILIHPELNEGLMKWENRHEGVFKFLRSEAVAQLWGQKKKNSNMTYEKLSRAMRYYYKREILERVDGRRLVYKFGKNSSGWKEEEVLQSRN
How it was run: as §1

[18] = molecular target: ETV1 (Homo sapiens, UniProt P50549 1-477); conditions: protein: recombinant; tags: N-terminal GST; dsDNA, one strand shown
How it was run: as §1

Chain of ELF4 (Q99607 whole entry): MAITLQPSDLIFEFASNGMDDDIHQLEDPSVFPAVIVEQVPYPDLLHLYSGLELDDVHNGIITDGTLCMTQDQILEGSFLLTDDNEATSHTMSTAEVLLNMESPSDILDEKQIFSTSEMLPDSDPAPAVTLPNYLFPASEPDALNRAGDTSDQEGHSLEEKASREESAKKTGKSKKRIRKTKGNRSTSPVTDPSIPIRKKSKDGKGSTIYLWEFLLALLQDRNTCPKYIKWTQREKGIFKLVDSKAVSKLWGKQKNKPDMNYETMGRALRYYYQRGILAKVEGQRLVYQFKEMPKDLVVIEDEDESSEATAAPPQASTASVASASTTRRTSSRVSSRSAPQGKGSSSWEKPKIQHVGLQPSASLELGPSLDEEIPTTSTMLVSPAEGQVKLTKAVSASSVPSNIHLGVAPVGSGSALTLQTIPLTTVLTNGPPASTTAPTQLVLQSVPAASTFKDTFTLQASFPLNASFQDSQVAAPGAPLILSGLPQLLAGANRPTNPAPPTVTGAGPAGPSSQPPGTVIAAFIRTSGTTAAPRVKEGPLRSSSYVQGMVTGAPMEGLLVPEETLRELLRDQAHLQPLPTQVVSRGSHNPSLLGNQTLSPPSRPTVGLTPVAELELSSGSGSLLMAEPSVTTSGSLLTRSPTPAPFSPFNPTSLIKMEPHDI
Chain of ETV1 (P50549 whole entry): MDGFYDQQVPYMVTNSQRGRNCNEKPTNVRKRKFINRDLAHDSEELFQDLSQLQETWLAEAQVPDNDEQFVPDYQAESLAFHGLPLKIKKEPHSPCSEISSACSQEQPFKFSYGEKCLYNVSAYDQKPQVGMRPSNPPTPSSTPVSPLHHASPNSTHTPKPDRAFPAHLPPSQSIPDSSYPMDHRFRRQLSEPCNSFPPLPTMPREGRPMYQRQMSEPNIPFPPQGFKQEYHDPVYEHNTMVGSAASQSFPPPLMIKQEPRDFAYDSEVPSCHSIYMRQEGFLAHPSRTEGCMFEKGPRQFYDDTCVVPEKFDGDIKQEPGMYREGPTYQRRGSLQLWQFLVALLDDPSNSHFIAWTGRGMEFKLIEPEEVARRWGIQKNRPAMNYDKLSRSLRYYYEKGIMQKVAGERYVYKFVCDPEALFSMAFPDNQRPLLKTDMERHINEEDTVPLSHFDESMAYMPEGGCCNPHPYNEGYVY
Chain of ETV5 (P41161 whole entry): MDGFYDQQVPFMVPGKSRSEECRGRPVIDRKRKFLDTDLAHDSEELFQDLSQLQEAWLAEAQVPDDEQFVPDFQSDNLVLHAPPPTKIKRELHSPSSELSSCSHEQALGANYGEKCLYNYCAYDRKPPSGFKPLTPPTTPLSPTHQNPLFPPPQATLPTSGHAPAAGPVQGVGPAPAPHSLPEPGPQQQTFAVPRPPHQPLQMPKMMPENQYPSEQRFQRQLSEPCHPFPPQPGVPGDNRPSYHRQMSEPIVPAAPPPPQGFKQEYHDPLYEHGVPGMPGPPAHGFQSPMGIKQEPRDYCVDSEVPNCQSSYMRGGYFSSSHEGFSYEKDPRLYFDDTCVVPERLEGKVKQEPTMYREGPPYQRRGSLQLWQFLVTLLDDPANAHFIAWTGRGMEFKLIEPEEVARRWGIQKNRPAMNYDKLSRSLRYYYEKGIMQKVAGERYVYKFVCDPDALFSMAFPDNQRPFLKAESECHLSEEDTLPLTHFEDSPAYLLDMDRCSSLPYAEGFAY
Chain of ELF1 (P32519 whole entry): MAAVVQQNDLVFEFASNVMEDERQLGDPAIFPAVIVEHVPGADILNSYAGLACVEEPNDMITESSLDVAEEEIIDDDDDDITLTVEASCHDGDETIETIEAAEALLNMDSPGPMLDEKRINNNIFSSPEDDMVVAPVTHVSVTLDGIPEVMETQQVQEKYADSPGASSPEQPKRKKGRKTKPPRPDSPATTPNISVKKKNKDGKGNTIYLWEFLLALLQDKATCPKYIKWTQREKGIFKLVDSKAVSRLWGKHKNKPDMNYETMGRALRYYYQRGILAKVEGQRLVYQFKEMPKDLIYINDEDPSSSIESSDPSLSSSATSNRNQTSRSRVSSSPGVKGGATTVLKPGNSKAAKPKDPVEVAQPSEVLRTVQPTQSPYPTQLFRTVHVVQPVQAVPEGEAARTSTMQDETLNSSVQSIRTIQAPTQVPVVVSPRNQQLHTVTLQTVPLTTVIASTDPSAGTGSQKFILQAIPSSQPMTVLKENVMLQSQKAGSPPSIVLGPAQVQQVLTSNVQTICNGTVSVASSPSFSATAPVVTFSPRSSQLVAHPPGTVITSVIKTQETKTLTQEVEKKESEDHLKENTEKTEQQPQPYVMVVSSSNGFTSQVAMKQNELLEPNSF
Chain of HSF1 (Q00613 whole entry): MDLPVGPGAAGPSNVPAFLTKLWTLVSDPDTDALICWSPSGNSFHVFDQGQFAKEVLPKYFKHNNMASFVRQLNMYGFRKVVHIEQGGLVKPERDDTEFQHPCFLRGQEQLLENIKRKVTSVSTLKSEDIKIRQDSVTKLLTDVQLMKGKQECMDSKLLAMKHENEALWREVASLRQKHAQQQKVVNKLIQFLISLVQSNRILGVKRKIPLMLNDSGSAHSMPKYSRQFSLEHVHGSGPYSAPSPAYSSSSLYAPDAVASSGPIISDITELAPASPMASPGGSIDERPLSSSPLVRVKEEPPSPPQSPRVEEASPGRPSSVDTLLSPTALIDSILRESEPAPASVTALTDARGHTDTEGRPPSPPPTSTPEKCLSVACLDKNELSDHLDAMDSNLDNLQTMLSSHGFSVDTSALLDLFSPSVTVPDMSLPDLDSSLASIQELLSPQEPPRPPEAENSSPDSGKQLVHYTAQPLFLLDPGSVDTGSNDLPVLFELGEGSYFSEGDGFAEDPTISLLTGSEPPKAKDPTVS
Chain of SPIB (Q01892 whole entry): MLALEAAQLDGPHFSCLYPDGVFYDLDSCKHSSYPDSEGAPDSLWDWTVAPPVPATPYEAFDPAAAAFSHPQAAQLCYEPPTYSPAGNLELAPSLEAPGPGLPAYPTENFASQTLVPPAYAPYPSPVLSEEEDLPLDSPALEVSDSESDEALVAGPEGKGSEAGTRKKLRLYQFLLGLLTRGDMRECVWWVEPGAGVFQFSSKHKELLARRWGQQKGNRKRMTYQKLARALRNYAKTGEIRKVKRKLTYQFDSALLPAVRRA

TGACAT was tested, and the binding signal [1] was 1.27 fold enrichment (6-mer frequency, TF over GST control), the binding signal [2] was 1.27 fold enrichment (6-mer frequency, TF over GST control) and the binding signal [3] was 1.31 fold enrichment (6-mer frequency, TF over GST control). The binding signal [4] was 1.19 fold enrichment (6-mer frequency, TF over GST control), the binding signal [5] was 1.28 fold enrichment (6-mer frequency, TF over GST control) and the binding signal [6] was 1.36 fold enrichment (6-mer frequency, TF over GST control). The binding signal [7] was 1.21 fold enrichment (6-mer frequency, TF over GST control), the binding signal [8] was 1.19 fold enrichment (6-mer frequency, TF over GST control) and the binding signal [9] was 1.15 fold enrichment (6-mer frequency, TF over GST control). For the same sequence, the binding signal [10] was 1.23 fold enrichment (6-mer frequency, TF over GST control), the binding signal [11] was 1.26 fold enrichment (6-mer frequency, TF over GST control) and the binding signal [12] was 1.01 fold enrichment (6-mer frequency, TF over GST control). For the same sequence, the binding signal [13] was 1.07 fold enrichment (6-mer frequency, TF over GST control), the binding signal [14] was 1.24 fold enrichment (6-mer frequency, TF over GST control) and the binding signal [15] was 1.3 fold enrichment (6-mer frequency, TF over GST control). The binding signal [16] was 1.18 fold enrichment (6-mer frequency, TF over GST control), the binding signal [17] was 1.25 fold enrichment (6-mer frequency, TF over GST control) and the binding signal [18] was 1.23 fold enrichment (6-mer frequency, TF over GST control).
